High-throughput results from PubChem BioAssay.
This is a sample that favours compounds with a hit; in the whole collection about 8.8% have one here.
HPGD inh: qHTS Assay for Inhibitors of HPGD (15-Hydroxyprostaglandin Dehydrogenase). purified HPGD, NADH fluorescence kinetic, PGE2 substrate. hit rate 4.3% among 150,000. Potency, µM, without a hit: at the top dose activity change, negative = inhibition, usual class: inhibitors; active means well fitted inhibition curve with a large enough effect, not every such curve was filed as active; inconclusive means small, poorly fitted or top-dose-only effect, or another doubt; inactive means no such curve, though single readings can be large or run the other way; further: on the % scale 0 is the no-effect control and ±100 the full control effect
Target sequence (P15428 whole entry, looked up): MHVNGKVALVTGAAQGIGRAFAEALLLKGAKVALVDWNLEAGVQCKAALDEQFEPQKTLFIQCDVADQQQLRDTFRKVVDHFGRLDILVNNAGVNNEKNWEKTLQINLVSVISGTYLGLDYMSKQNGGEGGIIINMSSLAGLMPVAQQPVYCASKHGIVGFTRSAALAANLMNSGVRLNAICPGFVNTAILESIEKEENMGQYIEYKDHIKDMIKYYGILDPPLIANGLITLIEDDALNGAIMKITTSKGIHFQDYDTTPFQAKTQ
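NADH formation kinetics: reaction with 30 uM PGE2 and 1 mM NAD+ (final), 20 nM enzyme, Tris-HCl pH 8 with Tween 20, after 15 min compound preincubation at room temperature. Fluorescence change, last versus first of five reads.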
HTT aggregate: qHTS Multiplex Assay to Identify Dual Action Probes in a Cell Model of Huntington: Aggregate Formation (GFP) | PC12 HttQ103-GFP aggregates, Acumen cytometry, 40 h | Potency, µM (top dose mostly 46.1 µM), for the others: at the highest dose activity change, negative = inhibition, hits mostly inhibitors | hit rate 1.1% among 220,000 | AID 1688, 2009; further: on the % scale 0 is the no-effect control and ±100 the full control effect; nearly all actives have a fitted effect of over 60% in size
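Aggregates are detected as GFP objects 1–25 µm with signal 6 STDEV over background in lysates of induced PC12 cells. These carry Huntingtin exon 1 with 103 glutamines fused to GFP under an ecdysone promoter; compounds titrated.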
ALDH1A1 inh: qHTS Assay for Inhibitors of Aldehyde Dehydrogenase 1 (ALDH1A1) | AID 1030, 2008 | hit rate 7.3% among 220,000 | Aldehyde dehydrogenase 1A1 (Homo sapiens), P00352 | Potency, µM (highest dose often 75.3 µM), without a hit: top-dose activity, negative = inhibition, actives largely listed as inhibitors | Purified ALDH1A1, NADH fluorescence, propionaldehyde substrate; active means well fitted inhibition curve with a large enough effect, not every such curve was filed as active; inconclusive means small, poorly fitted or top-dose-only effect, or another doubt; inactive means no such curve, though single readings can be large or run the other way;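 further: plate controls were no enzyme wells and a reference inhibitor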
Target sequence (P00352 whole entry, looked up): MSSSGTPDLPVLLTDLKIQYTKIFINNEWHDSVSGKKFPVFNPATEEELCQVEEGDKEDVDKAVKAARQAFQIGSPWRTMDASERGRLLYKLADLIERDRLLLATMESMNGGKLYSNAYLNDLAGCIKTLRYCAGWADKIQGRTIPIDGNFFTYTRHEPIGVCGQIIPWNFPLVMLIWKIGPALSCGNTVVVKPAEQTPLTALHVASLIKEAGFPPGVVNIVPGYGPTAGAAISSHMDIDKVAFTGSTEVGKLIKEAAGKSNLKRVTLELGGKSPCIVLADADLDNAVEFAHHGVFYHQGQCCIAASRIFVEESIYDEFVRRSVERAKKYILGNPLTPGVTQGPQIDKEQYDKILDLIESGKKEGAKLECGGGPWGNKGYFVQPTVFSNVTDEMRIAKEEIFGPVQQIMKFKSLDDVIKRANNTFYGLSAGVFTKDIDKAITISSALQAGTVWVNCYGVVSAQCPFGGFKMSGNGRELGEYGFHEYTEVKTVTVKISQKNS
HTT ATP protect: qHTS Multiplex Assay to Identify Dual Action Probes in a Cell Model of Huntington: Cytoprotection (ATP); hit rate 0.14% among 230,000; AID 1471, 2008; PC12 HTT-Q103 induced, cytoprotection, ATP luminescence, 40 h; Potency, µM (titrated, usually from 56.4 µM), for the others: cytoprotection (ATP increase), usual class: activators; further: % of control where 0% means no effect; nearly all actives have a fitted effect of over 45% in size
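ATP quantification (ATPlite) reports survival of PC12 cells in which tebufenozide, 100 nM final, switches on Htt exon 1 with 103 glutamines linked to GFP; compounds are titrated.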
LMNA splice mod: qHTS Assay for Modulators of Lamin A Splicing. hit rate 0.01% among 200,000. HeLa LMNA splicing GFP/RFP minigene ratio, 48 h. Potency, µM (titrated, usually from 46.1 µM), inactives show at the top dose ratio change, negative = inhibition, actives largely listed as inhibitors; active means well fitted inhibition curve with a large enough effect in the signal ratio, with a control signal flat, not every such curve was filed as active; inconclusive means small, poorly fitted or top-dose-only effect, or effect the other way, or a change in a side signal; the % refers to the signal ratio; further: on the % scale 0 is the no-effect control and ±100 the full control effect
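Read-out is the ratio of GFP to DsRed2 object intensity, acquired by 488 nm laser-scanning cytometry on HeLa lamin A-EGFP minigene reporter cells. Compound incubation 48 hrs at 37 °C in Opti-MEM with 2% FBS; DMSO 0.5% final.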
An asterisk follows results filed as active; ? = inconclusive; nt = no result shown; [ ] = another dose, or the depositor's remark. Unless noted, the call rests on the fitted dose curve; in most records, active means well fitted curve in the direction sought with a large enough effect; inconclusive means small, poorly fitted or top-dose-only effect, or another doubt; inactive means no such curve, though single readings can be large; an effect the other way counts as inactive or inconclusive. Potency means the concentration at half of the fitted maximal effect.

SMILES	HPGD inh	HTT aggregate	ALDH1A1 inh	HTT ATP protect	LMNA splice mod
Cc1cc(C)nc(SC2c3cccc4cccc(c34)C2NS(=O)(=O)c2ccccc2)n1 (configuration not stated)	-11.8%	9.1%	?	nt	?
Cc1ccccc1C(=O)Nc1ccccc1C(=O)OCc1cc(=O)n2ccsc2n1	nt	nt	nt	nt	11.0%[46 µM]
O=C(NCc1ccco1)C1CC2CCC1C2 (configuration not stated)	15.8µM*	-1.9%[9.22 µM]	-4.5%	7.0%	4.1%
COC(=O)/C=C1\S/C(=N/N=C/c2ccccc2)NC1=O	25.1µM*	-9.5%	1.1%	0.4%[10 µM]	-12.3%
COc1ccccc1-n1cnnc1SCC(=O)Nc1cccnc1Cl	nt	-0.6%	25.1µM*	-27.8%	?
C=CS(=O)(=O)c1sc(Cl)c(N2CCOCC2)c1[N+](=O)[O-]	nt	-0.3%[9.22 µM]	0.224µM*	-24.2%[10 µM]	?
CCOC(=O)c1c(NC(=O)CSc2ncnc3ccccc23)sc(C)c1C	-14.5%	6.1%	14.1µM*	nt	?
CCC(=O)Nc1nnc(S(=O)(=O)N2c3ccccc3CC2C)s1 (configuration not stated)	nt	nt	nt	nt	-3.9%[46 µM]
Cc1cc(C)nc(SCC(=O)Nc2ccc(N3CCOCC3)c(Cl)c2)n1	-6.6%	?	22.4µM*	2.3%[1.9 µM]	?
Cc1ccc(C)c(/C(O)=C2\C(=O)C(=O)N(CCCN(C)C)C2c2cccnc2)c1 (configuration not stated)	nt	nt	nt	3.2%[10 µM]	nt
Cc1ccc(N2CC(C(=O)Nc3ccc(S(=O)(=O)Nc4nccc(C)n4)cc3)CC2=O)cc1 (configuration not stated)	nt	-4.8%	-9.7%	1.3%[10 µM]	?
Cc1ccccc1CC1(CO)CCCN(Cc2nc(-c3cccs3)oc2C)C1 (configuration not stated)	nt	16.9%[9.22 µM]	-5.4%	30.1%[10 µM]	nt
CCOC(=O)c1cnc(-c2ccccc2)nc1N1CCOCC1	nt	0.6%	-4.4%	-30.2%	11.7%[46 µM]
Cc1cccc(NC(=O)CCNS(=O)(=O)c2ccc3c(c2)CCN3C(=O)C2CC2)c1	nt	nt	nt	nt	-6.8%[46 µM]
O=C(/C=C/c1ccccc1)c1ccc(NC2=NCCCS2)cc1	14.1µM*	6.4%	-7.2%	nt	5.7%
O=C(CC(Nc1ccc(Cl)cc1)C(=O)O)c1ccccc1 (configuration not stated)	-24.0%	13.3%	1.3%	-30.7%[10 µM]	7.6%
CC(=O)Nc1ccc(C(=O)CSc2nc3ccccc3n2CC(=O)N2CCCC2)cc1	?	?	25.1µM*	-6.9%	-4.4%
CC(=O)c1cccc(N/C=C\C(=O)c2ccc(C)cc2)c1	-23.2%	21.8%	?	2.0%[10 µM]	-0.9%
Cc1ccc(/C=C/C(=O)N2CCN(c3ncccn3)CC2)o1	20µM*	?	3.55µM*	1.1%[10 µM]	6.6%
Cc1ccc(C(=O)Nc2sc3c(c2C#N)CCCCC3)cc1C	?	-7.4%	?	7.8%[1.9 µM]	7.5%
Cc1ccc(CC(=O)NCc2ccc3c(c2)OCO3)cc1	-16.9%	7.3%	-8.7%	-30.6%	11.7%
C#CC[N+](C)(C)CCCCCCCC	0.7%	8.91µM*	3.0%	-12.5%[10 µM]	?
C=CCNC(=O)c1onc(CSc2ccccc2)c1C(=O)O	-15.5%	1.5%	0.8%	0.5%	-2.2%[0.0737 µM]
CC(C)n1nnnc1SCC(=O)c1ccc2c(c1)OCCO2	-14.9%	-3.1%	?	14.6%	5.0%
Cc1cc(C)n(-c2cc(N3CCN(C(=O)c4ccc(C(C)(C)C)cc4)CC3)ccc2[N+](=O)[O-])n1	-16.7%	-27.5%	?	-64.6%	?
SMILES	HPGD inh	HTT aggregate	ALDH1A1 inh	HTT ATP protect	LMNA splice mod
Cc1ccc(-c2noc(C3CCCN(C(=O)c4ccccc4)C3)n2)o1 (configuration not stated)	0.1%	-1.7%	14.1µM*	-23.1%	-9.9%
O=C(c1cccc(F)c1)N1CCC[C@@]2(CCN(C(c3ccccc3)c3ccccc3)C2)C1	-27.6%	nt	8.91µM*	-136.2%	nt
CCn1c(SCC(=O)NCC2CCCO2)nnc1-c1ccc(S(=O)(=O)N2CCN(C)CC2)cc1 (configuration not stated)	nt	-6.9%[9.22 µM]	?	-1.7%[10 µM]	nt
CCCn1c(-c2ccc(F)cc2)nc2c(NCCN(C(C)C)C(C)C)nc(C)nc21	-28.5%	nt	?	-54.6%	nt
O=C(C1=C[C@H](c2ccccc2)C[C@H](OCc2ccc(CO)cc2)O1)N1CCN(Cc2ccccc2)CC1	nt	8.6%[9.22 µM]	14.1µM*	10.2%[10 µM]	nt
O=C(NCCc1ccccc1)Nc1cccc(Cl)c1	-8.8%	-18.3%	2.5%	29.8%[10 µM]	-14.5%
Cc1cc([N+](=O)[O-])c2c(c1C)C1C=CCC1C(c1ccccn1)N2 (configuration not stated)	nt	7.5%	8.91µM*	-36.5%	-24.8%[46 µM]
COc1cccc2cc(C(=O)N3CCc4ccccc43)c(=O)oc12	-5.2%	-10.9%	3.3%	-7.4%	3.4%
CCOc1ccc(OCC)c(NC(=O)c2cc(S(=O)(=O)N3CCCC3)cn2C)c1	nt	nt	nt	nt	10.5%[46 µM]
CCc1cccc2nc3c(c([Si](C)(C)C)c12)Cn1c-3cccc1=O	?	nt	?	-47.5%	nt
[C-]#[N+]/C(C#N)=C\c1cc(C(C)(C)C)c(O)c(C(C)(C)C)c1	-23.3%	nt	-10.6%	-216.7%	nt
O=C(/C=C/c1ccccc1)NC(NC(=S)Nc1ccc(Cl)cc1)C(Cl)(Cl)Cl (configuration not stated)	-12.1%	-16.2%	2.1%	-59.0%	?
CCN(CC)c1ccc(/C=C(\C#N)C(=O)NCc2ccco2)cc1	-13.7%	11.2%	31.6µM*	5.0%[10 µM]	-3.5%
Cc1cc(C)n2nc(CC#N)c(C#N)c2n1	nt	?	?	10.8%[10 µM]	-1.4%[9.22 µM]
COc1cc(-c2nnc3sc(Cc4ccccc4)nn23)cc(OC)c1OC	?	2.6%	22.4µM*	-16.4%	7.7%
COc1cccc2c1C(=O)c1c(O)c3c(c(O)c1C2=O)C[C@@](O)(C(=O)CO)C[C@@H]3O[C@H]1C[C@H](N)[C@H](O)[C@H](C)O1	-14.3%	nt	?	-88.3%	?
CCOC(=O)CNC(=O)N1CCCN(S(=O)(=O)c2ccc3c(ccn3CC)c2)CC1	nt	nt	nt	nt	15.0%[46 µM]
COc1ccc(-n2nc(C(=O)NCC(=O)NCC3CCCO3)c3ccccc3c2=O)c(OC)c1 (configuration not stated)	nt	0.8%	12.6µM*	-14.0%	2.4%
Cc1cccc(NC(=O)/C(C#N)=C\c2cn(CC(=O)O)c3ccccc23)c1	nt	9.4%	20µM*	-10.3%	nt
O=C(NCc1ccc2c(c1)OCO2)C1CC(c2ccccc2O)=NO1 (configuration not stated)	-24.3%	-0.9%[9.22 µM]	11.2µM*	9.3%	-0.6%
